# High-throughput results as filed in PubChem BioAssay.
# Most compounds without a hit are left out; they make up all but 8.3% or so of the library.
# MCF10A rereplic: A quantitative high throughput screen for small molecules that induce DNA re-replication in MCF 10a normal breast cells. actives 2.9% (n = 350,000). MCF 10A DNA re-replication, Hoechst nuclear intensity, 48 h. Potency, µM (titrated, usually from 46.1 µM), inactives show at the top dose activity, positive = re-replication, hits mostly activators; further: potency means the concentration at half of the fitted maximal effect; % of control where 0% means no effect; nearly all actives have a fitted effect of over 50% in size
# RORg inh: qHTS for inhibitors of ROR gamma transcriptional activity. Potency, µM (top dose mostly 53.6 µM), without a hit: top-dose activity change, negative = inhibition, usual class: inhibitors. Nuclear receptor ROR-gamma (Mus musculus), P51450. AID 2551, 2010. Drosophila S2 Gal4-RORgamma UAS-luciferase reporter, 20 h. actives 5.4% (n = 310,000); further: potency means the concentration at half of the fitted maximal effect; on the % scale 0 is the no-effect control and ±100 the full control effect; nearly all actives have a fitted effect of over 60% in size
# Target sequence (P51450 whole entry, looked up, the tested form may be a part): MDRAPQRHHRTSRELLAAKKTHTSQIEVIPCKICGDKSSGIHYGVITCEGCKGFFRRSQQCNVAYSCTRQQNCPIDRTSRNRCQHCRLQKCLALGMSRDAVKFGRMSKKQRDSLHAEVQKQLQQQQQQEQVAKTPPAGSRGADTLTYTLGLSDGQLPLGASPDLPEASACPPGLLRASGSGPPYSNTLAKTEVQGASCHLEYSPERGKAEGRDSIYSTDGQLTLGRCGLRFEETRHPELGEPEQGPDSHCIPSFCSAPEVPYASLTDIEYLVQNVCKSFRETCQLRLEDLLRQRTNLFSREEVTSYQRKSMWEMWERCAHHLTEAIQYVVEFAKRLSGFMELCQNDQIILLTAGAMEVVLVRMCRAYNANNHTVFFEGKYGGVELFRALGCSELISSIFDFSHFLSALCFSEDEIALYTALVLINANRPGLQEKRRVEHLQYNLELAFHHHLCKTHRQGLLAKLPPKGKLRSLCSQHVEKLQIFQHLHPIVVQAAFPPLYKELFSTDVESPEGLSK
#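 Luminescence from a UAS-regulated Photinus luciferase reporter in stably transfected Drosophila Schneider cells is measured; decreased signal marks ROR gamma inhibition. Fusion expression is induced by 700 uM copper sulfate for 20 hr.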
# Gal4-VP16 FLuc: VP16 counterscreen qHTS for inhibitors of ROR gamma transcriptional activity. actives 3.5% (n = 310,000). Potency, µM (doses to about 53.6 µM), for inactives: top-dose activity, negative = inhibition, hits mostly inhibitors. Drosophila S2 Gal4-VP16 UAS-luciferase, luminescence, 20 h;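 further: Gal4-VP16 expression switched on by copper sulfate through the metallothionein promoter; potency means the concentration at half of the fitted maximal effect; on the % scale 0 is the no-effect control and ±100 the full control effect; nearly all actives have a fitted effect of over 50% in size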
# SW480 rereplic: A quantitative high throughput screen for small molecules that induce DNA re-replication in SW480 colon adenocarcinoma cells. SW480 DNA re-replication, Hoechst DNA content imaging, 48 h. actives 1.8% (n = 340,000). Potency, µM (series often up to 46.1 µM), without a hit: at the top dose re-replication activation, usual class: activators; further: potency means the concentration at half of the fitted maximal effect; % of control where 0% means no effect; nearly all actives have a fitted effect of over 55% in size
#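 Per well, 250 cells were exposed to pinned compound for 48 hr. Nuclear DNA was visualised with Hoechst (40 min, 37 C) and total object intensity recorded by fluorescence scanning.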
# Chronic BCR inh: qHTS Assay to Find Inhibitors of Chronic Active B-Cell Receptor Signaling; ABC-DLBCL IkBa-CBG/CBR reporter, luminescence ratio, 4 h; Potency, µM (highest dose often 46.1 µM), for inactives: at the top dose activity change, negative = inhibition, hits mostly inhibitors; actives 0.05% (n = 340,000); active means well fitted inhibition curve with a large enough effect in the signal ratio, with a control signal flat, not every such curve was filed as active; inconclusive means small, poorly fitted or top-dose-only effect, or effect the other way, or a change in a side signal; the % refers to the signal ratio;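 further: potency means the concentration at half of the fitted maximal effect; plate controls were basal doxycycline-induced cells for no effect and cells given 10 µM MG132 for full effect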
#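 Cell line TMD8 (human ABC DLBCL), stably expressing tet-inducible CBG68-IkBa fusion and CBR; IMDM/0.5% FBS; cpd up to 46 uM; dox induction, 4 h, 37C/5% CO2; dual luminescence; green/red ratio; MG132 control.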
# Giardia killer: Small Molecules that selectively kill Giardia lamblia: qHTS | AID 540267, 2011 | actives 0.15% (n = 340,000) | activity change, % at 7.66 µM, hits read low | Giardia lamblia trophozoite viability; in the data active means activity change below about -80%; inconclusive means between about -30% and that limit;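 further: parasites exposed to compound for two days anaerobically before the ATP read; on the % scale 0 is the no-effect control and ±100 the full control effect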
#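 Trophozoite viability was measured as ATP-dependent luminescence, read 15-30 min after reagent addition. Before that, parasites at 100 cells/well were exposed to compounds for 48 h, anaerobically, at 37 deg C.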
# An asterisk follows results filed as active; u = inconclusive; x = no result shown; [ ] = dose if it differs, or a comment. Unless noted, the call rests on the fitted dose curve; in most records, active means well fitted curve in the direction sought with a large enough effect; inconclusive means small, poorly fitted or top-dose-only effect, or another doubt; inactive means no such curve, though single readings can be large; an effect the other way counts as inactive or inconclusive.
SMILES,MCF10A rereplic,RORg inh,Gal4-VP16 FLuc,SW480 rereplic,Chronic BCR inh,Giardia killer
NC1=NN=C(N2N=C(c3ccccc3)CC2(O)C(F)(F)F)n2ncnc2C1 (centres undefined),2.1%,12.6µM*,u,-2.0%,0.1%,-2.1
C/C(CCc1ccccc1)=N\NC(=S)NCCc1ccccc1,8.3%,5.01µM*,6.31µM*,u,-10.3%,2.5
CCOC(=O)CNC(=O)C1CCCCC1,x,x,x,x,x,9.3
O=C(CN1CCOCC1)Nc1ccc(Cl)cn1,-6.9%,x,x,-6.5%,-0.6%,-1.9
Cc1ccccc1S(=O)(=O)Nc1ncnc2ccccc12,2.1%,27.8%,3.0%,-3.0%,0.4%,-25.7
CC(Oc1ccc(Cl)cc1)C(=O)NNC(=S)NC(=O)c1ccco1 (centres undefined),u,12.6µM*,u,1.9%,u,-13.2
O=C(Nc1ccccn1)C1COc2ccccc2O1 (centres undefined),-4.4%,-31.8%,-12.6%,-4.5%,u,11.0
O=C(NN(c1ccccc1)c1ccccc1)c1ccc([N+](=O)[O-])o1,u,u,7.1%,11.6µM*,u,-89.3*
CCCCC(=O)/C=C/n1c(=S)oc2ccccc21,2.91µM*,u,u,6.51µM*,-22.4%,-16.3
Cc1nonc1NC(=O)CSc1nc(C23CC4CC(CC(C4)C2)C3)nc2ccccc12,10.3µM*,7.5%,-0.1%,u,1.0%,5.7
COc1ccc(NS(=O)(=O)c2ccc(O)c(NC(=O)c3cc4c(C)nn(-c5ccc(F)cc5)c4s3)c2)cc1,8.2µM*,u,22.4µM*,u,0.3%,-3.6
O=C(CCCN1C(=O)/C(=C/c2ccco2)SC1=S)Nc1cccc(C(=O)O)c1,-1.9%,-10.6%,-24.8%,-4.0%,u,2.4
COC(=O)c1ccc(/C=C/c2ccc3cccc(OC)c3n2)cc1,u,-43.5%,0.1%,u,u,-14.0
CC1(C)CSC(=NCCc2ccccc2)N1,0.5%,6.2%,-15.5%,0.1%,u,-19.2
Cc1ccc(C(=O)N/N=C/c2cc(C)n(-c3ccc(Br)cc3)c2C)cc1[N+](=O)[O-],9.8%,0.398µM*,1.41µM*,1.5%,8.0%,49.7
CC(=O)c1ccc(NC(=O)COC(=O)Cn2cnc3ccccc32)cc1,2.0%,x,x,0.6%,-6.7%,-1.3
OC(CN1CCCCC1)Cn1c2ccc(Cl)cc2c2cc(Cl)ccc21 (centres undefined),u,u,u,u,u,18.3
CC1=CC(C)(C)n2c(O)c(N=NC(N)=S)c3cccc1c32,18.4%,1.12µM*,2µM*,3.0%,-6.8%,6.7
CC1CCN(C(=O)c2[nH]cnc2C(=O)NC2CCN(C(=O)OC(C)(C)C)CC2)CC1,40.9%,x,x,0.4%,-10.8%,-8.4
O=C1c2cccc3cccc(c23)C(=O)C1(O)O,20.6µM*,x,x,u,x,6.1
O=C(CC(Sc1ccc(Br)cc1)C(=O)O)c1ccc(F)cc1 (centres undefined),23.1µM*,u,u,u,u,37.1
O=C(CCNC(=O)c1ccccc1Cl)NCc1cccnc1,-0.3%,x,x,-15.2%,3.3%,0.6
COc1ccc(NS(=O)(=O)c2ccc(N3CCOCC3)c(NC(=O)c3ccc(F)cc3)c2)cc1,-1.5%,16.5%[10 µM],-7.7%,u,-9.1%,3.7
COC(C[C@@H]1O[C@H]1C(=O)[C@@H](C)OCc1ccccc1)OC,u,x,x,23.1µM*,x,-10.7
C=CCc1cccc(C2Nc3ccccc3C(=O)N2O)c1O (centres undefined),26.4%,7.08µM*,u,-3.1%[9.22 µM],1.7%,-20.3
